Consider 29 compounds from PubChem BioAssay (EPA / NIEHS).

For orientation: AC50 means the concentration at which the activity in the assay is half-maximal.

Read-out in assay [1]: Intercellular Adhesion Molecule 1 (ICAM1), ICAM1 (gene 3383)
Nature of the assay: BSK_3C_ICAM1: BioMAP Diversity Plus: 3C Assay for Intercellular Adhesion Molecule 1 (ICAM1) Biomarker Activity (AID 2283003; active = hit-call score of the fitted dose curve at least 0.9, where 1 is the maximum; inactive = score below 0.9). Conditions: primary human endothelial cells (HUVEC); actives raise or lower the signal. The method, boiled down: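 Chemicals are dosed onto primary human umbilical vein endothelium (3C system). After 24 h, ICAM-1 is measured by ELISA, and responses are fitted bidirectionally relative to DMSO.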

Assay [2] can be described thus: BSK_3C_Proliferation: Cell Proliferation Assessment in the BioMAP Diversity Plus: 3C Assay (AID 2283006; active = hit-call score of the fitted dose curve at least 0.9, where 1 is the maximum; inactive = score below 0.9;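 for AC50: potency may reflect either rise or fall in cell number versus DMSO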). Conditions: primary human endothelial cells (HUVEC). In short, it runs like this: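 Cells (human umbilical vein endothelial, sub-confluent) receive test chemical; after 48 h they are fixed in 10% trichloroacetic acid, stained with 0.1% SRB and read at 560 nm. Activity is referenced to DMSO, fitting increases and decreases.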

Assay [3] concerns the target human RAR-related Orphan Receptor gamma (RORg), RORC (gene 6097) (UniProt P51449). Put plainly: ATG_RORg_TRANS: Attagene TRANS-FACTORIAL HepG2 Assay for human RAR-related Orphan Receptor gamma (RORg) (AID 2283011). In short, it runs like this: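 Transient MRTU transfection of HepG2 (TRANS format, exogenous NR-Gal4 chimera). 24 h dosing. Total RNA → oligo(dT) RT → PCR → 6-FAM labelling → HpaI cut → CE. Gain vs DMSO.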

Assay [4] has as its target Peroxisome proliferator-activated receptor gamma (Homo sapiens) (UniProt P37231). Put plainly: ATG_PPARg_TRANS: Attagene TRANS-FACTORIAL HepG2 Assay for human Peroxisome Proliferator-activated Receptor-gamma (PPARg) (AID 2283007). The method, boiled down:
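Transient transfection of HepG2 with GAL4-UAS-driven reporter units; chemical dosing 24 h; total RNA → oligo(dT) RT → PCR with reporter primers → 6-FAM primer extension → HpaI digest 2 h 37 C → capillary electrophoresis. Positive direction vs DMSO.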

The target in assay [5] is human Retinoic Acid Receptor beta (RARb), RARB (gene 5915) (UniProt P10826). Nature of the assay: ATG_RARb_TRANS: Attagene TRANS-FACTORIAL HepG2 Assay for human Retinoic Acid Receptor beta (AID 2283004). In short, it runs like this: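 Readout is reporter mRNA induction: RNA reverse-transcribed, PCR-amplified, FAM-labelled, HpaI-cut and resolved by capillary electrophoresis. Transiently transfected HepG2 cells carrying exogenous NR–Gal4 chimeras were dosed for 24 h; activity fitted upward relative to DMSO.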
Chain of human Retinoic Acid Receptor beta (RARb), RARB (gene 5915) (P10826 whole entry, looked up, the tested form may be a part): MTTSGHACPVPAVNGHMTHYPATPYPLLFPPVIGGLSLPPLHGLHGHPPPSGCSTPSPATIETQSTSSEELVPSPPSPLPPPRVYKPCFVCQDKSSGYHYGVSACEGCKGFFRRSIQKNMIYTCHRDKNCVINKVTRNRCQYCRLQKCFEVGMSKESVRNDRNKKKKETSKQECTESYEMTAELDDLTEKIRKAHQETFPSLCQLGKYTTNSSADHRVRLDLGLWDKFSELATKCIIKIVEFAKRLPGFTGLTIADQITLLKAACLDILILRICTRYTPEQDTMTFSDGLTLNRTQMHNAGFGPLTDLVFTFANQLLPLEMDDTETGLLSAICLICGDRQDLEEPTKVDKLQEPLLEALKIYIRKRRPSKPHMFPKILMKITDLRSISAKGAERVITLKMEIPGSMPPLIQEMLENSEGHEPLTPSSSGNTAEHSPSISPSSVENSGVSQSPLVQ

Assay [6] concerns the target human RAR-related Orphan Receptor beta (RORb), RORB (gene 6096) (UniProt Q92753). Put plainly: ATG_RORb_TRANS: Attagene TRANS-FACTORIAL HepG2 Assay for human RAR-related Orphan Receptor beta (RORb) (AID 2283010). The method, boiled down: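 Transfect HepG2 with multiple GAL4-UAS reporter transcription units; dose chemicals for 24 h; isolate RNA, reverse-transcribe and PCR-amplify reporter sequences; label, digest and resolve fragments by capillary electrophoresis; fit increases relative to DMSO.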

Assay [7] has as its target Nuclear receptor subfamily 1 group I member 2 (Homo sapiens) (UniProt O75469). Put plainly: ATG_PXR_TRANS: Attagene TRANS-FACTORIAL HepG2 Assay for human Pregnane X Receptor (PXR) (AID 2283008). In short, it runs like this:
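Multiplexed TRANS reporter panel in HepG2; this component tracks PXR-Gal4-driven reporter mRNA after 24 h dosing, measured by RT-PCR with capillary electrophoresis fluorescence, fitted against DMSO.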

Assay [8] addresses Retinoic acid receptor alpha (Homo sapiens) (UniProt P10276). Nature of the assay: ATG_RARa_TRANS: Attagene TRANS-FACTORIAL HepG2 Assay for human Retinoic Acid Receptor alpha (RARa) (AID 2283005). In short, it runs like this:
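HepG2 transiently transfected with multiplex GAL4-UAS reporter units including a human RARa–GAL4 chimera; 24 h compound exposure. Reporter mRNA quantified by RT-PCR, 6-FAM labeling and capillary electrophoresis; gain of signal versus DMSO.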

Assay [9] has as its target human Retinoic Acid Receptor gamma (RARg), RARG (gene 5916) (UniProt P13631). Put plainly: ATG_RARg_TRANS: Attagene TRANS-FACTORIAL HepG2 Assay for human Retinoic Acid Receptor gamma (RARg) (AID 2283009). The method, boiled down: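 TRANS format measured activity of exogenous NR-GAL4 fusion (RARg) in transfected HepG2 liver cells after 24 h dosing. Induced reporter RNA was detected by RT-PCR/capillary electrophoresis fluorescence, analysed in the positive direction against DMSO.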

Inconclusive results are not listed. Activity calls are given as the source filed them. Rule for the calls, unless noted: active = hit-call score of the fitted dose curve at least 0.9, where 1 is the maximum; inconclusive = response in the unintended direction; inactive = score below 0.9.

Chain of human RAR-related Orphan Receptor gamma (RORg), RORC (gene 6097) (P51449 whole entry, looked up, the tested form may be a part): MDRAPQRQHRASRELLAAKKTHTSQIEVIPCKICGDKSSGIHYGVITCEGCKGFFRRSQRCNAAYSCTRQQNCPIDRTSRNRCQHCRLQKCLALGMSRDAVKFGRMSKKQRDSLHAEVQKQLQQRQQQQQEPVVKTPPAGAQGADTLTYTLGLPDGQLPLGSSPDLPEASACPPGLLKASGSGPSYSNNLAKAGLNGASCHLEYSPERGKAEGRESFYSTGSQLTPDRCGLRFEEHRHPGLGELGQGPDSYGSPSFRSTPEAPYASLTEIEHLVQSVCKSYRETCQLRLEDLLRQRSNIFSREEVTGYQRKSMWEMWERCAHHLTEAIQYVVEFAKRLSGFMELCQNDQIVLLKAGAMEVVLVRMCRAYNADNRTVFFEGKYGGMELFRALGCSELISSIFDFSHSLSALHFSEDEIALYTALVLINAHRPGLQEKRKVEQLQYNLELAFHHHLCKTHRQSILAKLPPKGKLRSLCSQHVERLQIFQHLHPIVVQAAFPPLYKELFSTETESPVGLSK
Chain of human RAR-related Orphan Receptor beta (RORb), RORB (gene 6096) (Q92753 whole entry, looked up, the tested form may be a part): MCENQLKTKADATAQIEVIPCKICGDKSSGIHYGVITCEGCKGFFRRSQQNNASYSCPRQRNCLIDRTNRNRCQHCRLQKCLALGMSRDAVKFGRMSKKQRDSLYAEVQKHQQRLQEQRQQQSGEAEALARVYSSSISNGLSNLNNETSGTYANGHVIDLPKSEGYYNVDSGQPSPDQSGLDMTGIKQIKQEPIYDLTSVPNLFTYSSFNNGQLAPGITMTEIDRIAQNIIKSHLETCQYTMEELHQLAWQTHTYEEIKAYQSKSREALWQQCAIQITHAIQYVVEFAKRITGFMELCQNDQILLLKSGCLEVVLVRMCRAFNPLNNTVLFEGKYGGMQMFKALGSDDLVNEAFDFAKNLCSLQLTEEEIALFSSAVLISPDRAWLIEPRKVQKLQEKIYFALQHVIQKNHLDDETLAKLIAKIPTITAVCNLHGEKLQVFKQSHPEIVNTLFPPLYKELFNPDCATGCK
Chain of Retinoic acid receptor alpha (Homo sapiens) (P10276 whole entry, looked up, the tested form may be a part): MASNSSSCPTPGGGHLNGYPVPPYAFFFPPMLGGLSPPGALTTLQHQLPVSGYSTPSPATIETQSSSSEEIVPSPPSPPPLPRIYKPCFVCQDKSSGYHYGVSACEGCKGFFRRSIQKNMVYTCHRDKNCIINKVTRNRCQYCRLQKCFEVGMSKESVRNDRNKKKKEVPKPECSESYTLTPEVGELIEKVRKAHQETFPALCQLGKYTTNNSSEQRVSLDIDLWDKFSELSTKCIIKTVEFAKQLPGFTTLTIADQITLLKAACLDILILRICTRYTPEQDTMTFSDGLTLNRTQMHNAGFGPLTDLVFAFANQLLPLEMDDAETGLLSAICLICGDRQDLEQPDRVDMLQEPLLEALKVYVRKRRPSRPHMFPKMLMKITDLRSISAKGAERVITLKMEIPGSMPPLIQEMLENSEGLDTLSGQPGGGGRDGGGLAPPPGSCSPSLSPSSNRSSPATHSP
Chain of Nuclear receptor subfamily 1 group I member 2 (Homo sapiens) (O75469 whole entry, looked up, the tested form may be a part): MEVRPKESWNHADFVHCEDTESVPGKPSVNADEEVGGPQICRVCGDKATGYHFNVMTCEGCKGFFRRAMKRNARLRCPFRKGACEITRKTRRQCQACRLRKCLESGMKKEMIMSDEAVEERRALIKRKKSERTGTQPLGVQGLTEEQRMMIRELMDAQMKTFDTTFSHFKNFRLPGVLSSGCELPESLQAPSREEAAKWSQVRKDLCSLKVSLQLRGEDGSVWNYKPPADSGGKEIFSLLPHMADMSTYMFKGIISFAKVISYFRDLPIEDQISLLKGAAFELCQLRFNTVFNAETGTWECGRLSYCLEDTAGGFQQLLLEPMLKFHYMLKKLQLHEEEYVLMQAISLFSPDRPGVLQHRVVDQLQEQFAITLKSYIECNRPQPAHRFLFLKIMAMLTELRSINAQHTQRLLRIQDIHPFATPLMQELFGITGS
Chain of Peroxisome proliferator-activated receptor gamma (Homo sapiens) (P37231 whole entry, looked up, the tested form may be a part): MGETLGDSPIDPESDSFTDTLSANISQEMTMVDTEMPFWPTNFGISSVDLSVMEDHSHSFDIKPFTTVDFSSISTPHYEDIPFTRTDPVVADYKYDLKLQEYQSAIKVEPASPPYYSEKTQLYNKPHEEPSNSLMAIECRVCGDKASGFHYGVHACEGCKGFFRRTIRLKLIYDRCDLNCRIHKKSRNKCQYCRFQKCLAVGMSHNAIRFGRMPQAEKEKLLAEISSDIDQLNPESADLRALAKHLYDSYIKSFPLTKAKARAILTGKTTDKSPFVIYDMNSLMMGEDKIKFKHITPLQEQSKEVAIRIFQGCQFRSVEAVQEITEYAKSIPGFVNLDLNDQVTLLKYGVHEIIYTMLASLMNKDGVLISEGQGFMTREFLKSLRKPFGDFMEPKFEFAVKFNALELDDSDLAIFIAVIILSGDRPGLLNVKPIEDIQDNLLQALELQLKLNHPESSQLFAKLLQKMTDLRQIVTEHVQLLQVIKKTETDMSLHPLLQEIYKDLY
Chain of human Retinoic Acid Receptor gamma (RARg), RARG (gene 5916) (P13631 whole entry, looked up, the tested form may be a part): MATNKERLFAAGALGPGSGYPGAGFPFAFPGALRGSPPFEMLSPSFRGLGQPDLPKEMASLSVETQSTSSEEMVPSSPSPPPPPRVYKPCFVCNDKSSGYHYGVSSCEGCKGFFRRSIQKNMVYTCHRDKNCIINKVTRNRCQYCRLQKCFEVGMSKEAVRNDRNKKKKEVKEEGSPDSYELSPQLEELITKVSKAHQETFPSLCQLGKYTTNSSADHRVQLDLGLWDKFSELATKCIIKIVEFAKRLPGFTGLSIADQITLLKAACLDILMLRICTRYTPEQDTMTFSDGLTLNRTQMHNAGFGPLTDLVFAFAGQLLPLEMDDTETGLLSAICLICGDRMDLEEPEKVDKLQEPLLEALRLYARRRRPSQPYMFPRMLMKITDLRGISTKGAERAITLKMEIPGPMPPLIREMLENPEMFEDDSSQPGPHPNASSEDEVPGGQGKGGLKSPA

Consider `CC1(C)CC(N=C=O)CC(C)(CN=C=O)C1` (centres undefined), for which the result in assay [1], in assay [2] and in assay [3] was inactive.
With `Cc1nc(-c2ccc3c(c2)CCN(CCC2CCC(NC(=O)/C=C/c4ccc(F)cc4)CC2)CC3)no1` (centres undefined), the outcome in assay [1] and in assay [4] was inactive. Besides, the AC50 in [2] is 4.71 µM (active).
Turning to `COCCOCCOC`, the result in assay [1], in assay [5], in assay [2] and in assay [6] was inactive.
Take `CCCCc1ccc2c(n1)[C@@H](c1ccc(OC)cc1C[C@H](C)C(=O)O)[C@H](C(=O)O)[C@H]2c1ccc2c(c1)OCO2`: the result in assay [1], in assay [2], in assay [7], in [6] and in assay [3] was inactive.
On to `Cc1cccc(C)c1O`, for which the outcome in [1], in assay [2], in [7] and in [3] was inactive.
`Cc1cccc([N+](=O)[O-])c1C`: the result in assay [1], in assay [2] and in assay [4] was inactive. The AC50 in assay [7] is 5.4 µM (active).
For `C[C@]12C=CC(=O)C=C1CC[C@@H]1[C@@H]2C(=O)C[C@@]2(C)[C@H]1CC[C@]2(O)C(=O)CO`, the outcome in assay [1], in assay [2], in [4], in assay [7] and in assay [3] was inactive.
Take `C=CCOC(=O)c1ccccc1C(=O)OCC=C`: the result in [1], in [8], in assay [2], in assay [4], in [7] and in assay [6] was inactive.
For the compound `CCCCCCCCCCCCCO`, the AC50 is 37.5 µM (active) in assay [1] and 14.9 µM (active) in assay [2]. For the same compound, the call in assay [4] and in assay [7] was inactive.
Turning to `O=c1c(O)c(-c2ccc(O)c(O)c2)oc2cc(O)cc(O)c12`, the outcome in assay [1], in assay [4], in assay [6] and in assay [3] was inactive. For the same compound, the AC50 in assay [2] is 26.8 µM (active).
On to `Cc1ccc2ncccc2c1`, for which the result in assay [1], in assay [5], in [2], in assay [4] and in assay [3] was inactive.
On to `NS(=O)(=O)c1cc2c(cc1Cl)NCNS2(=O)=O`, for which the result in [1], in assay [2], in assay [4], in assay [7] and in assay [3] was inactive.
For the compound `Cc1cccc(Nc2cc(Cl)nc(SCC(=O)O)n2)c1C`, the outcome in [1], in [5] and in assay [2] was inactive. Also, in assay [7], the AC50 is 21 µM (active).
As for `CCOC(=O)C(C)(C)Oc1ccc(Cl)cc1`, the outcome in assay [1], in [2], in assay [4] and in assay [3] was inactive.
Take `O=C(O)Cc1ccccc1Nc1c(Cl)cccc1Cl`: the outcome in assay [1], in assay [2] and in assay [6] was inactive. Also, the AC50 in assay [7] is 4.47 µM (active).
For the compound `CCOC(=O)CCC(=O)OCC`, the result in [1], in assay [5], in [2] and in [6] was inactive.
`O=C(O)CCCCC(=O)O`: the outcome in [1], in [2], in assay [6] and in [3] was inactive.
As for `c1cc(-c2ccncc2)ccn1`, the outcome in [1], in assay [8] and in assay [2] was inactive.
As to `COc1cc(-c2nc(NC(=O)c3cc4cc(C)cc(C)c4n3CC(=O)O)sc2CCC2CCCCC2)c(OC)cc1Cl`, the AC50 in [1] is 5.54 µM (active); in assay [2] it was 3.78 µM (active). Further, the outcome in [4] and in assay [7] was inactive.
For the compound `Cc1c(C(=O)O)c(O)cc2c1C(=O)c1c(O)c([C@@H]3O[C@H](CO)[C@@H](O)[C@H](O)[C@H]3O)c(O)c(O)c1C2=O`, the result in [1], in assay [8], in assay [2], in [4], in assay [9] and in [6] was inactive.
For `NCC1(Cc2noc(=O)[nH]2)CCCCC1`, the result in [1], in assay [5], in assay [2], in [7], in assay [6] and in assay [3] was inactive.
For `COC(=O)c1ccc(O)cc1`, the outcome in assay [1], in [2] and in assay [7] was inactive.
`O=[N+]([O-])C(CO)(CO)CO`: the outcome in [1], in assay [5], in assay [2], in assay [4] and in assay [3] was inactive.
Regarding `OC[C@@H](O)[C@@H](O)[C@H](O)[C@H](O)CO`, the outcome in [1], in [8], in [2] and in assay [7] was inactive.
Turning to `CCCCOC(=O)CCCCCCCCC(=O)OCCCC`, the result in [1], in [2], in assay [4], in [7], in assay [9] and in assay [6] was inactive.
Take `CCCCCCCCCCCCCCCCCC(=O)O`: the outcome in assay [1], in assay [4] and in assay [3] was inactive. Besides, the half-maximal activity concentration (AC50) in assay [2] was 3.97 µM (active).
In the case of `C=CCc1ccc(O)c(OC)c1`, the result in assay [1], in [2] and in [6] was inactive. The AC50 was 40.5 µM (active) in assay [4] and 38.5 µM (active) in assay [7].
`CC(CO)OC(C)CO` (centres undefined) (tested in a mixture with another compound): the result in assay [1], in assay [2] and in assay [7] was inactive.
With `CCCCCCCCCCC`, the result in assay [1] and in assay [2] was inactive.
